Among all 5,500 compounds or so, about 2,000 (36%) were called active. Inconclusive results (about 18%) are left out. Rule as the data show it: active = normalized growth mostly below about 0.91 (no sharp cut-off); inconclusive = no clear call, values can overlap the other calls; inactive = mostly above about 0.92. The list shows a part of the results.
Test: chemical genetic growth profiling, strain panel (AID 1159580);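 also: tested at 20 µM; growth read once vehicle control cultures reached saturation at 30 °C; 1 = growth at the plate median or of vehicle wells; lower values mean less growth of the strain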
Details: S. cerevisiae deletion strains, growth OD

Measured: normalized growth

CC(=O)O[C@H]1C(=O)[C@@]2(C)C([C@H](OC(=O)c3ccccc3)[C@]3(O)C[C@H](O)C(C)=C1C3(C)C)[C@]1(OC(C)=O)CO[C@@H]1C[C@@H]2O (stereo partly drawn)
inactive: locus YAL021C, strain ccr4, active compounds read low 0.974 | locus YAL026C, strain drs2, active compounds read low 0.983 | locus YAL030W, strain snc1, active compounds read low 1 | locus YBL061C, strain skt5, active compounds read low 1.02 | locus YBR009C, strain hhf1, active compounds read low 0.986 | locus YBR023C, strain chs3, active compounds read low 0.998 | locus YBR171W, strain sec66, active compounds read low 1 | locus YBR231C, strain swc5, active compounds read low 1 | locus YBR279W, strain paf1, active compounds read low 0.999 | locus YCL011C, strain gbp2, active compounds read low 1 | locus YCL016C, strain dcc1, active compounds read low 1.01 | locus YCL069W, strain vba3, active compounds read low 0.98 | locus YCR088W, strain abp1, active compounds read low 0.986 | locus YDL005C, strain med2, active compounds read low 1 | locus YDL040C, strain nat1, active compounds read low 0.999 | locus YDR001C, strain nth1, active compounds read low 0.99 | locus YDR069C, strain doa4, active compounds read low 1.02 | locus YDR137W, strain rgp1, active compounds read low 1.05 | locus YDR159W, strain sac3, active compounds read low 1.01 | locus YDR195W, strain ref2 0.946 | locus YDR297W, strain sur2, active compounds read low 0.977 | locus YDR334W, strain swr1, active compounds read low 0.969 | locus YDR335W, strain msn5, active compounds read low 0.993 | locus YDR392W, strain spt3, active compounds read low 0.985 | locus YEL003W, strain gim4, active compounds read low 0.991 | locus YEL037C, strain rad23, active compounds read low 0.983 | locus YEL061C, strain CIN8 (second series), active compounds read low 0.981 | locus YER015W, strain faa2, active compounds read low 1 | locus YER016W, strain bim1, active compounds read low 1.01 | locus YER111C, strain swi4, active compounds read low 1 | locus YER155C, strain BEM2 (second series), active compounds read low 1.01 | locus YFR010W, strain ubp6, active compounds read low 0.985 | locus YGL167C, strain pmr1, active compounds read low 1 | locus YGL173C, strain kem1, active compounds read low 0.998 | locus YGL227W, strain vid30, active compounds read low 0.992 | locus YGL240W, strain doc1, active compounds read low 1 | locus YGL253W, strain hxk2, active compounds read low 0.99 | locus YHR013C, strain ard1, active compounds read low 1 | locus YHR027C, strain rpn1, active compounds read low 1 | locus YHR030C, strain SLT2, active compounds read low 0.988 | locus YHR079C, strain IRE1, active compounds read low 0.995 | locus YHR142W, strain chs7, active compounds read low 0.984 | locus YJL092W, strain hpr5, active compounds read low 0.998 | locus YJL095W, strain BCK1 (second series), active compounds read low 0.995 | locus YJL095W, strain BCK1, active compounds read low 0.995 | locus YJL115W, strain asf1, active compounds read low 0.973 | locus YJL129C, strain trk1, active compounds read low 0.982 | locus YJL154C, strain vps35, active compounds read low 0.98 | locus YJL164C, strain tpk1, active compounds read low 1 | locus YJL166W, strain qcr8, active compounds read low 1 | locus YJR066W, strain TOR1, active compounds read low 0.94 | locus YKL160W, strain elf1, active compounds read low 1.01 | locus YKR026C, strain gcn3, active compounds read low 0.985 | locus YKR091W, strain srl3, active compounds read low 1.01 | locus YLL001W, strain dnm1, active compounds read low 1 | locus YLL026W, active compounds read low 0.999 | locus YLL041C, strain sdh2, active compounds read low 0.985 | locus YLR027C, strain aat2, active compounds read low 0.988 | locus YLR113W, strain HOG1, active compounds read low 1.01 | locus YLR221C, strain rsa3, active compounds read low 0.994 | locus YLR258W, strain gsy2, active compounds read low 0.999 | locus YLR262C, strain YPT6 (second series), active compounds read low 1 | locus YLR320W, strain mms22, active compounds read low 1.01 | locus YLR342W, strain FKS1, active compounds read low 1.01 | locus YLR357W, strain rsc2, active compounds read low 0.968 | locus YLR370C, strain arc18, active compounds read low 0.984 | locus YLR384C, strain iki3, active compounds read low 0.981 | locus YML120C, strain ndi1, active compounds read low 1.01 | locus YMR058W, strain fet3, active compounds read low 0.99 | locus YMR125W, strain sto1, active compounds read low 0.993 | locus YMR129W, active compounds read low 0.988 | locus YMR205C, strain PFK2, active compounds read low 0.989 | locus YMR231W, strain pep5, active compounds read low 1 | locus YNL071W, strain lat1, active compounds read low 0.979 | locus YNL183C, strain NPR1, active compounds read low 0.953 | locus YNL209W, strain ssb2, active compounds read low 0.987 | locus YNL248C, strain rpa49, active compounds read low 0.974 | locus YNL322C, strain KRE1 (second series), active compounds read low 1.01 | locus YNR049C, strain mso1, active compounds read low 1.01 | locus YOR001W, strain rrp6, active compounds read low 0.982 | locus YOR070C, strain gyp1, active compounds read low 0.987 | locus YOR080W, strain dia2, active compounds read low 0.993 | locus YOR083W, strain WHI5, active compounds read low 1.01 | locus YOR106W, strain vam3, active compounds read low 1.01 | locus YOR231W, strain MKK1, active compounds read low 0.973 | locus YOR265W, strain rbl2, active compounds read low 0.969 | locus YOR270C, strain vph1, active compounds read low 0.888 | locus YOR290C, strain snf2, active compounds read low 1.02 | locus YPL051W, strain arl3, active compounds read low 1.01 | locus YPL078C, strain atp4, active compounds read low 0.996 | locus YPL106C, strain sse1, active compounds read low 0.987 | locus YPL240C, strain hsp82, active compounds read low 0.995 | locus YPL256C, strain CLN2, active compounds read low 0.966

— PubChem BioAssay AID1159580 (chemical genetic matrix, 2015)
